Assay results as given in PMC5540273 (PLoS ONE, 2017).

Experiments:
Details in all cases: concentration: 1 μM, replicates: in singlicate; n = 1
[1] = system: PLK2
[2] = system: PLK3
[3] = system: PLK4
[4] = system: PRKCD
[5] = system: PRKCE
[6] = system: PRKCH
[7] = system: PRKCI
[8] = system: PRKCQ
[9] = system: PRKD1
[10] = system: PRKD2
[11] = system: PRKD3
[12] = system: PRKG1
[13] = system: PRKG2
[14] = system: T1, PRKR
T1 construct: gene EIF2AK2

[15] = system: PRKX
[16] = system: PRP4
[17] = system: T2, PYK2
T2 construct: gene PTK2B

[18] = system: QSK
[19] = system: RAF1
[20] = system: RET
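Also: KINOMEscan kinase panel screen.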

SMILES	%Inh [1] [%]	%Inh [2] [%]	%Inh [3] [%]	%Inh [4] [%]	%Inh [5] [%]	%Inh [6] [%]	%Inh [7] [%]	%Inh [8] [%]	%Inh [9] [%]	%Inh [10] [%]	%Inh [11] [%]	%Inh [12] [%]	%Inh [13] [%]	%Inh [14] [%]	%Inh [15] [%]	%Inh [16] [%]	%Inh [17] [%]	%Inh [18] [%]	%Inh [19] [%]	%Inh [20] [%]
N#Cc1cnc2cc(-c3cnc(CNCCN4CCOCC4)s3)ccc2c1Nc1ccc(Oc2ccccc2)cc1 [GW664114]	0	0	2	0	0	96.3	5	0	0	18	9	0	0	4	4	51	4	0	0	60
COc1cc(Nc2nccc(N3CCC(NS(=O)(=O)c4ccc(NC(C)=O)cc4)CC3)n2)cc(OC)c1OC [GSK1379825]	0	29	27	0	14	35	19	26	0	0	0	5	0	0	15	18	37	20	60	30
COc1ccc(C2=C(Nc3cccc(O)c3)C(=O)NC2=O)cc1 [SB-390766]	0	0	13	0	49	0	18	0	0	4	0	0	0	0	0	49	0	12	96.2	25
CCn1cnc2c(NCc3ccccc3)ncnc21 [SKF-96418]	25	34	1	3	29	0	0	0	0	0	0	0	0	8	0	41	0	10	17	0
Cc1cc(-c2c(-c3ccc(F)cc3)ncn2CCCN2CCOCC2)nc(N)n1 [SB-222517]	11	25	15	28	0	0	27	0	0	0	0	0	0	16	0	0	10	23	0	13
Cc1nn2c(=O)cc(N3CCO[C@H](C)C3)nc2n1Cc1cccc(Cl)c1Cl [GSK2373693]	0	0	48	0	74	13	24	12	14	2	45	4	0	0	9	14	0	0	9	69
CC(C)(C)c1ccc(C(=O)Nc2cn3cc(-n4ccnc4)ccc3n2)cc1	24	10	0	7	15	0	10	23	0	12	0	0	7	0	41	22	8	0	10	0
CC(C)c1nc(-c2cccc(NS(=O)(=O)c3c(F)cccc3F)c2)c(-c2ccnc(Nc3ccc(N4CCOCC4)nc3)n2)s1.Cl [GSK1723980]	0	0	100	0	0	2	20	27	93.9	99.4	100	0	0	29	7	0	25	82	99.4	99.6
O=C(Nc1n[nH]c2nc(-c3ccccc3)ccc12)C1CC1 [SB-708999]	0	0	17	0	2	24	27	0	0	7	0	1	0	0	5	7	0	0	23	32
CN(c1ccc(NC(=O)Nc2cccc(Cl)c2)cc1)c1ccnc(N)n1.Cl [GW830707]	14	3	14	7	28	0	0	0	0	0	0	0	0	0	0	12	0	15	17	50
CC(C)c1nc(-c2ccc(F)c(NS(=O)(=O)c3c(F)cccc3F)c2)c(-c2ccnc(Nc3ccc(N4CCOCC4)nc3)n2)s1 [GSK1804250]	0	0	99.8	8	7	21	39	0	93.6	99.4	100	1	1	35	23	2	50	32	95.3	89
COC(=O)Nc1nc2cc(Oc3ccc(NC(=O)Nc4cccc(SC)c4)cc3)ccc2[nH]1.Cl [GW697999]	0	0	0	1	11	4	0	0	3	10	18	1	17	0	24	28	0	0	92.6	99.8
CN(c1ccc2c(c1)nc(NCc1ccccc1)n2C)c1ccnc(Nc2ccc(CS(C)(=O)=O)cc2)n1.Cl [GW811603]	0	79	62	100	36	0	0	0	0	0	0	3	4	1	0	22	21	0	97.5	99.9
O=C(Nc1n[nH]c2nc(-c3ccccc3O)ccc12)C1CC1 [SB-711880]	0	0	0	25	0	0	27	0	0	5	0	0	28	10	1	0	4	33	0	0
CC(C)NCC(Cc1ccccc1)NC(=O)c1cc(Br)c(-c2ccnc3[nH]ccc23)s1.Cl.Cl (stereo not shown) [GSK1383281]	13	38	90.1	84	89	82	19	50	75	71	81	98.8	98.8	16	96.5	24	17	5	0	66
COc1cc(Nc2nccc(N3CCC(NC(=O)Nc4ccc5c(c4)OCO5)C3)n2)cc(OC)c1OC (stereo not shown) [GSK1379766]	0	2	48	0	8	0	11	0	0	0	0	0	0	0	33	50	15	3	0	28
Cl.N#CCc1ccc(Nc2nccc(Nc3ccc(Oc4ccccc4)cc3)n2)cc1 [GW639905]	0	0	1	0	6	0	4	0	0	0	53	0	0	0	10	16	8	1	6	38
COc1ccc(C)c(Nc2ccnc(Nc3ccc(-c4cnc[nH]4)cc3)n2)c1.Cl [GW784041]	0	0	15	30	12	0	25	0	16	12	0	0	12	0	0	0	5	0	27	0
Nc1ncc(-c2cn[nH]c2)c2scc(-c3ccc4c(c3)CCN4C(=O)Cc3ccccc3)c12 [GSK2593067]	17	0	0	0	0	16	32	17	0	0	11	27	0	0	21	0	9	9	0	34
CN1CCN(Cc2ccc(NC(=O)Nc3ccc(N(C)c4ccnc(Nc5ccc(CS(C)(=O)=O)cc5)n4)cc3)cc2)CC1.Cl [GW827654]	12	3	90	5	5	0	23	38	23	27	0	0	0	0	22	33	88	0	0	100
